Consider 24 molecules from PubChem BioAssay (NCATS).

In one assay the test system is MCC-13. The experiment in a line: qHTS assay to identify novel small-molecules to repurpose for Merkel cell carcinoma treatment (AID 1296009). Note: nearly all actives have a fitted effect of over 60% in size. The following applies: MCC and control cell lines, CellTiter-Glo viability, 72 h; series mostly up to 46 µM. The procedure, abridged:
(§1)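 Cells were treated for 72 hr at 37 degree celsius with compounds in 8- or 11-point dose response. Viability was read by CellTiter-Glo luminescence, normalized to no-cell (cytotoxicity) and DMSO controls.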

The subject of the next assay is MCC-26. Described as above. Particulars: MCC and control cell lines, CellTiter-Glo viability, 72 h; series mostly up to 46 µM. The procedure, abridged:
as §1
In general terms: ATP-based viability assays read luminescence as a measure of living cells.

The next assay concerns MKL-1. Described as above. The following applies: MCC and control cell lines, CellTiter-Glo viability, 72 h; series mostly up to 46 µM. Put shortly:
as §1

For another assay, the system named is MKL-2. The description is as above. The following applies: MCC and control cell lines, CellTiter-Glo viability, 72 h; series mostly up to 46 µM. The procedure, abridged: as §1
For another assay, the system named is UISO. The description is as above. The following applies: MCC and control cell lines, CellTiter-Glo viability, 72 h; series mostly up to 46 µM. Put shortly: as §1
For the next assay, the system named is WaGa. The assay is described as above. Particulars: MCC and control cell lines, CellTiter-Glo viability, 72 h; series mostly up to 46 µM. The procedure, abridged:
as §1

For a further assay, the system named is C33A. Put plainly: Primary qHTS to identify gynecologic anti-cancer compounds using libraries of approved drugs and bioactive compounds (AID 1345084). Note: nearly all actives have a fitted effect of over 55% in size. The following applies: Gynecologic cancer cell panel viability, ATPlite luminescence, 48 h; series mostly up to 57.5 µM. Put shortly: (§2)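 Luminescence from the ATPlite ATP-monitoring reagent indicates viable cell number; lower signal means cytotoxicity. Cells received compound 16 h after seeding and were exposed for 48 h across five concentrations.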
For orientation: In qHTS, concentration-response curves come from the screen itself.

The subject of a further assay is CAOV3. The assay is described as above. Particulars: Gynecologic cancer cell panel viability, ATPlite luminescence, 48 h; series mostly up to 57.5 µM. The procedure, abridged: as §2

Records with an inconclusive call do not appear. Values without a mark were called inactive. Active and inactive are the calls of the source. Calls come from the whole dose curve; as a rule, active = well fitted curve in the direction sought with a large enough effect; inconclusive = small, poorly fitted or top-dose-only effect, or another doubt; inactive = no such curve, though single readings can be large; an effect the other way counts as inactive or inconclusive.
Potency is the fitted concentration of half-maximal effect.

Turning to `Cc1onc(-c2c(Cl)cccc2Cl)c1C(=O)Cl`, the Potency entry with MCC-13, in the assay on MCC-26, in the assay on MKL-1, in the assay on MKL-2, in the assay with UISO and in the assay with WaGa was “inactive” throughout. In addition, in the assay on C33A, the Potency entry was “inactive”.

Take `Cc1ccc(O)cc1`: the Potency entry with MCC-13, in the assay with MCC-26, in the assay on MKL-1, in the assay on MKL-2, in the assay with UISO and with WaGa was “inactive” in each case. Besides, the Potency entry in the assay with C33A and in the assay on CAOV3 was “inactive” throughout.

As for `CCCC(=O)O[C@]1(C(=O)COC(=O)CC)CC[C@H]2[C@@H]3CCC4=CC(=O)CC[C@]4(C)[C@H]3[C@@H](O)C[C@@]21C`, the Potency result in the assay with MCC-13, in the assay on MCC-26, with MKL-1, with MKL-2, with UISO and in the assay on WaGa was “inactive” in each case. For the same molecule, the Potency entry in the assay with C33A and in the assay on CAOV3 was “inactive” throughout.

Consider `CN(CC1(C)CCCO1)S(=O)(=O)c1ccc(Cl)c(S(N)(=O)=O)c1` (centres undefined), for which the Potency entry with MCC-13, in the assay with MCC-26, with MKL-1, in the assay on MKL-2, with UISO and with WaGa was “inactive” in each case. In addition, the Potency result in the assay on C33A and with CAOV3 was “inactive” each time.

Consider `Cc1ncc(CO)c(CO)c1O`, for which the Potency entry in the assay with MCC-13, with MCC-26, with MKL-1, in the assay on MKL-2, in the assay with UISO and with WaGa was “inactive” each time. Also, in the assay on C33A, the Potency entry is “inactive”.

On to `O=[N+]([O-])c1ccc(O)c2ncccc12`, for which the Potency in the assay on MCC-13 was 11.9 µM (active); in the assay with MCC-26 it was 13.3 µM (active); with MKL-1, 3.76 µM (active); in the assay with MKL-2, 2.66 µM (active); with UISO, 7.5 µM (active); in the assay with WaGa, 7.5 µM (active). Besides, the Potency in the assay with C33A was 15.8 µM (active).

For `Brc1ccccc1-c1ccccc1`, the Potency result in the assay with MCC-13, in the assay with MCC-26, in the assay with MKL-1, with MKL-2, with UISO and in the assay on WaGa was “inactive” in each case. Moreover, in the assay on C33A, the Potency entry is “inactive”.

Consider `O=C1CCCc2c(O)cccc21`, for which the Potency result in the assay on MCC-13, in the assay with MCC-26, with MKL-1, in the assay on MKL-2, in the assay on UISO and with WaGa was “inactive” in each case. For the same molecule, the Potency entry in the assay on C33A was “inactive”.

Consider `Nc1ncnc2nc[nH]c12`, for which the Potency result in the assay on MCC-13, with MCC-26, with MKL-1, in the assay on MKL-2, with UISO and in the assay on WaGa was “inactive” throughout. Further, the Potency result in the assay with C33A was “inactive”.

In the case of `Cc1ccc(Cl)c(OCC(O)CNC(C)(C)C)c1` (centres undefined), the Potency result with MCC-13, with MCC-26, with MKL-1, in the assay with MKL-2, in the assay with UISO and in the assay with WaGa was “inactive” each time. Moreover, the Potency entry in the assay on C33A and in the assay with CAOV3 was “inactive” each time.

For the molecule `CC1(C)O[C@@H]2C[C@H]3[C@@H]4C[C@H](F)C5=CC(=O)C=C[C@]5(C)[C@@]4(F)[C@@H](O)C[C@]3(C)[C@]2(C(=O)CO)O1`, the Potency entry with MCC-13, in the assay on MCC-26, in the assay with MKL-1, in the assay with MKL-2, in the assay on UISO and in the assay on WaGa was “inactive” each time. Besides, the Potency entry with C33A is “inactive”.

Take `CO/N=C(/C(=O)N[C@@H]1C(=O)N2C(C(=O)O)=C(Cn3nnc(C)n3)CS[C@H]12)c1csc(N)n1`: the Potency result with MCC-13, with MCC-26, with MKL-1, with MKL-2, with UISO and in the assay on WaGa was “inactive” in each case. The Potency entry in the assay on C33A was “inactive”.

`CN(C)C(=O)CNC(=O)Cc1ccccc1`: the Potency entry with MCC-13, with MCC-26, in the assay on MKL-1, with MKL-2, with UISO and in the assay with WaGa was “inactive” each time. Besides, the Potency result in the assay on C33A and in the assay on CAOV3 was “inactive” throughout.

On to `C/C=C(/C(=C/C)c1ccc(OC(C)=O)cc1)c1ccc(OC(C)=O)cc1`, for which the Potency result in the assay with MCC-13, in the assay with MCC-26, with MKL-1, in the assay on MKL-2, with UISO and in the assay on WaGa was “inactive” throughout. In the assay with C33A, the Potency result was “inactive”.

As to `CC(=O)N(c1onc(C)c1C)S(=O)(=O)c1ccc(N)cc1`, the Potency entry with MCC-13, with MCC-26, with MKL-1, in the assay with MKL-2, with UISO and in the assay with WaGa was “inactive” in each case. Besides, the Potency entry with C33A was “inactive”.

`CCCc1ccc(OCC(=O)N2CCN(C(=O)COc3ccc(CCC)cc3OC)CC2)c(OC)c1`: the Potency entry with MCC-13, in the assay with MCC-26, in the assay with MKL-1, in the assay on MKL-2, with UISO and with WaGa was “inactive” in each case. Besides, the Potency entry in the assay with C33A and with CAOV3 was “inactive” each time.

For `Cc1cc(C(C)(C)C)c(O)c(C(C)(C)C)c1`, the Potency entry in the assay on MCC-13, in the assay with MCC-26, in the assay on MKL-1, in the assay with MKL-2, in the assay with UISO and with WaGa was “inactive” each time. Further, the Potency entry in the assay on C33A is “inactive”.

Consider `OCCc1ccccc1`, for which the Potency result in the assay with MCC-13, in the assay on MCC-26, in the assay with MKL-1, in the assay with MKL-2, in the assay on UISO and in the assay with WaGa was “inactive” in each case. Moreover, the Potency entry in the assay with C33A and in the assay with CAOV3 was “inactive” each time.

`COCCOCC(OC)OC`: the Potency entry in the assay on MCC-13, in the assay on MCC-26, in the assay on MKL-1, with MKL-2, in the assay on UISO and in the assay with WaGa was “inactive” throughout. For the same molecule, the Potency entry in the assay on C33A was “inactive”.

For the molecule `COc1ccccc1N1CCN(CC(O)COc2cc(OC)c(OC)c(OC)c2)CC1` (centres undefined), the Potency entry in the assay with MCC-13, in the assay with MCC-26, with MKL-1, with MKL-2, with UISO and with WaGa was “inactive” each time. The Potency result in the assay with C33A is “inactive”.

With `CC(C)C[C@@H]1[C@H](c2ccccc2)OC(=O)N1CCCN1CCCCCC1`, the Potency entry with MCC-13, in the assay with MCC-26, in the assay with MKL-1, in the assay on MKL-2, in the assay on UISO and with WaGa was “inactive” in each case. For the same molecule, the Potency entry with C33A was “inactive”.

In the case of `NC(=O)NS(=O)(=O)c1ccc(Cl)cc1`, the Potency entry in the assay with MCC-13, with MCC-26, with MKL-1, in the assay on MKL-2, with UISO and in the assay on WaGa was “inactive” throughout. The Potency result in the assay with C33A is “inactive”.

In the case of `COc1ccc2cc(C=O)ccc2c1`, the Potency entry with MCC-13, with MCC-26, with MKL-1, with MKL-2, in the assay with UISO and in the assay with WaGa was “inactive” in each case. In addition, in the assay on C33A, the Potency entry was “inactive”.

Regarding `Cc1c(C)c2c(c(C)c1OC(=O)CCC(=O)OCCO)CC[C@@](C)(CCC[C@H](C)CCC[C@H](C)CCCC(C)C)O2`, the Potency result in the assay on MCC-13, in the assay on MCC-26, in the assay on MKL-1, in the assay with MKL-2, in the assay with UISO and in the assay on WaGa was “inactive” throughout.
